GC-B act = GC-B (human) receptor activation; P20594; HEK293-GC-B cells, CNP EC30, cGMP TR-FRET; 0% at EC30 CNP, 100% saturating CNP; activation, % at 10 µM; 370,000 tested, 0.11% active; AID 1920062;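 active = activation at 10 µM reaching about 35% in either raw or pattern-adjusted values, limit read from the data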
NPR1 activator = GC-A (human) enzyme activation; P16066; HEK293 GC-A cells, cGMP TR-FRET, EC30 ANP; 0% at EC30 ANP, 100% saturating ANP; activation, % at 10 µM; 370,000 tested, 0.14% active; AID 1671463; in the data active = activation above about 40%
KLK7 zymogen act = activators of human kallikrein-7 zymogen. P49862. purified proKLK7, EDANS-DABCYL substrate fluorescence; 100% is mature enzyme control, 0% vehicle. activation, % at 7 µM. 370,000 tested, 0.9% active. AID 652039;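 active = activation above the mean of all tested compounds plus 3 SD, computed per campaign excluding outliers beyond control limits, cut at about 13% in these data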
ADAM10 inh = ADAM10 inhibition, QFRET primary screen; inhibition, % at 7 µM; recombinant ADAM10, EDANS/DABCYL FRET peptide cleavage, 3 h; 370,000 tested, 0.62% active; O14672; AID 720582;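 active = inhibition above a per-campaign cutoff equal to the mean of compounds falling between control-based bounds plus 3 SD, cut at about 20% in these data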
Target sequence (O14672 214-748 limits assumed): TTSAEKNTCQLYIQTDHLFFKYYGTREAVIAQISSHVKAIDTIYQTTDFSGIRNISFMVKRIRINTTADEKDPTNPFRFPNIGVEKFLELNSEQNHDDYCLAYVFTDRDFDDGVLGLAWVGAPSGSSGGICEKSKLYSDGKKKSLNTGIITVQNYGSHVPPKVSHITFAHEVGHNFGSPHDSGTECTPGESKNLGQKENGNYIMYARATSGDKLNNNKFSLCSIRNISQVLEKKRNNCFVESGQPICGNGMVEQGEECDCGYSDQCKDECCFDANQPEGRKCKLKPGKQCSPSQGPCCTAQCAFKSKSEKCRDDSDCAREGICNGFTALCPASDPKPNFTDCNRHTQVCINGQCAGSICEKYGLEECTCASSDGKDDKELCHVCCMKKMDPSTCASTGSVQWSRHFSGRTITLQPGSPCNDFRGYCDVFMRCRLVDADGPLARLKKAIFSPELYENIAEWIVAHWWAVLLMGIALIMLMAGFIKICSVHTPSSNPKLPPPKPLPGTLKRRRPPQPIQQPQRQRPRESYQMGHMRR
ADAM17 inh = inhibitors of human ADAM17; inhibition, % at 6.95 µM; recombinant ADAM17, EDANS/DABCYL FRET peptide cleavage; AID 720648; P78536; 370,000 tested, 0.83% active;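 active = inhibition above the mean of compounds lying between control limits plus 3 SD, set per campaign, cut at about 8.5% in these data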
proKLK7 act conf = confirmation of human kallikrein-7 zymogen activators | shares compounds with KLK7 zymogen act | purified proKLK7, EDANS-DABCYL substrate fluorescence; scaled: vehicle 0, mature enzyme 100 | activation, % at 7 µM | 3,200 tested, 68% active;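 active = activation, as change over the incubation, above the mean of all tested compounds plus 3 SD, cut at about 13% in these data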
EDANS interfere = fluorescence interference counter-screen for KLK7 activators; activation, % at 7 µM; 3,200 tested, 80% active; shares compounds with KLK7 zymogen act; EDANS-DABCYL substrate fluorescence interference, no enzyme, 4 h; solvent 0%, active enzyme control 100%;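 active = activation above the all-compound mean plus 3 SD, ignoring values outside control-based bounds, cut at about 4.8% in these data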;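 note: value is the 4 h activation minus the activation read at time zero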
K7 EDANS ctr = counter-screen for kallikrein-7 activators: EDANS-DABCYL interference, dose response; shares compounds with KLK7 zymogen act; EDANS-DABCYL peptide fluorescence interference, no enzyme; EC50, µM; 250 tested, 20% active; AID 720493;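 active = compounds that raise the fluorescence signal in this interference counterscreen, with EC50 at or below 10 µM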;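 note: intact quenched peptide substrate alone read at 355 nm excitation and 520 nm emission; signal is fluorescence gain from T0 to T4 after four hours at room temperature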
Numbers stand for hits; n = inactive; x = no result shown. Compounds with a hit are over-represented: about 2.2% of the library has one in this group of screens.

SMILES | GC-B act | NPR1 activator | KLK7 zymogen act | ADAM10 inh | ADAM17 inh | proKLK7 act conf | EDANS interfere | others
Cc1ccc(C2C=C(c3ccc4c(c3)OCO4)Nc3ncnn32)cc1 (configuration not stated) | n | n | 14.5 | n | n | n | 9.2
O=S1(=O)CC2c3ccc(F)cc3CN2CN1Cc1ccc(F)cc1 (configuration not stated) | n | n | n | n | n | x | x
COc1ccc2c(c1OC)C(=O)OC2CC(=O)c1ccc(O)cc1 (configuration not stated) | n | n | 20.5 | n | n | n | 6.3
CC(=O)OCCc1[nH]c2ccccc2c1C | n | n | n | n | n | x | x
C[C@@H]1C(c2ccccc2)=NN(c2ccccc2)[C@H]1C(=O)N1CCOC1=O | n | n | 243 | n | n | 223 | 217
O=C(COC(=O)c1ccccn1)Nc1ccc(S(=O)(=O)N2CCOCC2)cc1 | n | n | n | n | n | x | x
Cc1ccc2nc3c(c(N)c2c1)CCN3c1ccccc1 | n | n | 106 | n | n | n | n
Cc1noc(C)c1COc1cccc(C(=O)OC(C)C#N)c1 (configuration not stated) | n | n | n | n | n | x | x
Cc1ccc(C)c(NC(=O)CN2C(=O)CCSc3ccccc32)c1 | n | n | n | n | n | x | x
COc1cc(Cn2cc([C@]34C[C@H]5C(=O)N(C)CC(=O)N5[C@H]3N(S(=O)(=O)c3ccccc3)c3ccccc34)c3ccccc32)cc(OC)c1 | n | n | x | n | n | x | x
O=C(OCc1cn(Cc2ccc(F)cc2F)nn1)N1CCCC1 | n | n | n | n | n | x | x
CCCCN1C(=O)N2Cc3ccc(C)cc3C2CS1(=O)=O (configuration not stated) | n | n | n | n | n | x | x
CN[C@H]1C[C@H]2c3[nH]c4c(-c5ccc6c(c5)OCO6)cccc4c3CCN2C[C@H]1[C@H](C)O | n | n | n | n | n | x | x
COc1ccc(OC)c(/C=C/C(=O)OCC(=O)NCc2cccs2)c1 | n | n | 15 | n | n | n | 21
CC(=O)Oc1ccc2c(=O)c(N3C(=O)c4ccccc4C3=O)c(C)oc2c1C | n | n | 27 | n | n | 34 | 31
Cc1ccc(S(=O)(=O)N2CCCC2C(c2ccccc2O)c2cn(C)c3ccccc23)cc1 (configuration not stated) | n | n | n | n | n | x | x
CCC(=O)N1CCc2cc(Br)c(S(=O)(=O)NCc3ccccc3OC)cc21 | n | n | n | n | n | x | x
CNC(=O)c1cc2c(=O)n3cccc(C)c3nc2n(C(C)C)c1=N | n | n | 91 | n | n | 71 | 71
OC(CSc1ccccc1Cl)CN1CCN(c2ccc(F)cc2)CC1 (configuration not stated) | n | n | n | n | n | x | x
CCCCCC(=O)Nc1cccc(C2=NOC3(C2)C[C@H](C(N)=O)N(C(=O)CCCCC)C3)c1 (some centres not stated) | n | n | n | n | n | x | x
CCOC(=O)c1sc(NC(=O)CN2C(=O)NC3(CC(C)CC(C)(C)C3)C2=O)c(C(=O)OCC)c1C (configuration not stated) | n | n | n | n | n | x | x
COc1ccc(Oc2coc3cc(OC(=O)/C=C/c4ccccc4)ccc3c2=O)cc1 | n | n | n | n | n | x | x
C=CCn1c(=N)c(C(=O)NCCCOC)cc2c(=O)n3cccc(C)c3nc21 | n | n | 120 | n | n | 56 | 66
Cc1ccccc1N1CCN(C(=O)COc2cc(=O)n(C)c3ccccc23)CC1 | n | n | n | n | n | x | x
Cc1ccc(C(=O)COC(=O)CSc2cccc3cccnc23)c(C)c1 | n | n | 15 | n | n | n | 12
SMILES | GC-B act | NPR1 activator | KLK7 zymogen act | ADAM10 inh | ADAM17 inh | proKLK7 act conf | EDANS interfere | others
COc1ccc(NS(=O)(=O)c2cc(C)ccc2OC)cc1OC | n | n | n | n | n | x | x
COC(=O)[C@@]12CCCCC3=C1N(CCC3)C(=O)[C@H]2CC(=O)NCc1ccc(C)o1 | n | n | n | n | n | x | x
Nc1nc(Nc2ccccc2)nc(NCc2ccccc2)c1[N+](=O)[O-] | n | n | n | n | n | x | x
COc1cc2c(cc1OC)C(C1(O)CCCCC1)NCC2 (configuration not stated) | n | n | 21 | n | n | 14 | 14
COc1cc(C(=O)Nc2cc(-c3cn4cccnc4n3)ccc2C)cc(OC)c1OC | n | n | 47.3 | n | n | n | n
CCCCNC(=O)C[C@H]1C[C@@]2(C(=O)OC)C(=C[C@H](C(C)C)O[C@@H]2C2CC2)N(Cc2ccc(Cl)cc2Cl)C1=O | n | n | n | n | n | x | x
O=C1c2ccccc2NC2(CCCC2)N1NS(=O)(=O)c1ccccc1 | n | n | 37 | n | n | 31 | 28
CCCCC1C2C(=O)N(c3ccc(C)cc3)C(=O)C2ON1c1ccccc1 (configuration not stated) | n | n | 15 | n | n | 36 | 34
COC(=O)[C@]12C[C@H](CC(=O)N3CCCCC3)C(=O)N(Cc3cccc4ccccc34)C1=C[C@H](C1CCCC1)O[C@@H]2C | n | n | n | n | n | x | x
COC(=O)CSc1ncnc2c1sc1nc(N3CCOCC3)c3c(c12)CCCC3 | n | n | n | n | n | x | x
Cc1oc2c(CN3CCOCC3)c(O)ccc2c(=O)c1-c1ccc(Cl)cc1 | n | n | 49 | n | n | n | 6.1
CCN(CC)Cc1c(O)ccc2c(=O)c(-c3ccccc3Cl)coc12 | n | n | 40 | n | n | 67 | 62
COC(=O)[C@]12C[C@H](CC(=O)N3CCN(C(=O)c4ccco4)CC3)C(=O)N(Cc3ccco3)C1=C[C@H](C(C)(C)C)O[C@@H]2C | n | n | n | n | n | x | x
CCc1cc2c(COC(=O)c3cccc(S(C)(=O)=O)c3)cc(=O)oc2cc1O | n | n | 508 | n | n | 568 | 559
O=C(OCC#CCSc1nnc(-c2cccc3ccccc23)o1)c1csc2ccccc12 | n | n | x | n | n | x | x
O=C1c2ccccc2NC(c2cccc(O)c2)N1NS(=O)(=O)c1ccccc1 (configuration not stated) | n | n | 20 | n | n | n | 6.5
CCc1cc2c(=O)c(-c3nc4ccccc4n3C)coc2c(CN2CCCCC2)c1O | n | n | 13 | n | n | n | 8.8
CCOc1ccccc1Oc1coc2cc(OC(=O)c3ccco3)ccc2c1=O | n | n | 95.6 | n | n | 264.4 | 235.0
CNS(=O)(=O)c1cccc(C(=O)OCc2cc(=O)oc3c(C)c(O)ccc23)c1 | n | n | 265 | n | n | 603 | 607
C[C@@H]1CN([C@@H](C)CN(C)C)C(=O)c2cc(NC(=O)Nc3ccccc3)ccc2O[C@@H](C)CCCCO[C@H]1CN(C)S(=O)(=O)c1ccc(F)cc1 | n | n | x | n | n | x | x
COc1cc2c(cc1OC)C(C(N)=O)NCC2 (configuration not stated) | n | n | 54 | n | n | n | n
CCOC(=O)NC[C@@]1(C(=O)OC)CC(=O)N(C)[C@@H]1c1ccccc1 | n | n | n | n | n | x | x
O=C(c1ccco1)N1C(=O)c2cccc3cccc1c23 | n | n | 35 | n | n | 87 | 90

Source: PubChem BioAssay
